Compounds with a hit are over-represented: about 4.1% of the library has one in this group of screens.
DAX1 inh-1 – DAX1 (NR0B1) inhibitors on StAR promoter, primary screen, cell-based, luminescence, SF-1 (NR5A1), full-length DAX-1 | HEK293T StAR-luciferase reporter, SF-1/DAX-1 repression relief | inhibition, % at 6.8 µM | actives 1.1% (n = 370,000);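 active = inhibition above the mean over all tested compounds plus 3 SD, cut at about 3.6% in these data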;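 also: higher inhibition means more luminescence from relief of DAX-1 repression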
hcDAF-12 act – H. contortus DAF-12 nuclear receptor activators, primary screen, cell-based, luminescence, HEK293, lit1-tk-luc reporter; HEK293 hcDAF-12 lit1-tk-luc reporter; 0% DMSO, 100% Δ7-dafachronic acid; activation, % at 6.8 µM; actives 1.4% (n = 370,000);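 active = activation above the mean of all tested compounds plus 3 SD, cut at about 5.5% in these data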
ssDAF-12 act – S. stercoralis DAF-12 nuclear receptor activators, primary screen, cell-based, luminescence, HEK293, GRIP1 co-expression, lit1-tk-luc. Nuclear hormone receptor DAF-12 (Strongyloides stercoralis). activation, % at 6.8 µM. HEK293 ssDAF-12/GRIP1 lit1-tk-luc reporter; % of 3 µM dafachronic acid response. actives 1% (n = 370,000);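 active = activation above the mean over all tested compounds plus 3 SD, cut at about 0.9% in these data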
hgDAF12 agonist – H. glycines DAF-12 receptor agonists, primary screen, cell-based, luminescence, HEK293, GAL4 fusion, UAS-luciferase; Nuclear hormone receptor DAF-12 (Heterodera glycines), GAL4 fusion; HEK293 GAL4-hgDAF12 UAS-luciferase reporter, agonist luminescence; normalized to butyrate control; activation, % at 6.8 µM; actives 1.8% (n = 370,000);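 active = activation above a cutoff set at the mean of all screened compounds plus 3 SD, cut at about 10% in these data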
DAX1 inh-2 – DAX1 (NR0B1) inhibitors, primary screen, cell-based, HEK293, Gal4-DAX1, luciferase luminescence; HEK293 Gal4-DAX1 luciferase reporter; inhibition, % at 6.75 µM; actives 0.99% (n = 340,000);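 active = inhibition above the mean over all tested compounds plus 3 SD, cut at about 4.2% in these data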;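 also: inhibition shows as a rise in luminescence from relieved DAX1 repression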
Target sequence (P51843 207-470 limits assumed): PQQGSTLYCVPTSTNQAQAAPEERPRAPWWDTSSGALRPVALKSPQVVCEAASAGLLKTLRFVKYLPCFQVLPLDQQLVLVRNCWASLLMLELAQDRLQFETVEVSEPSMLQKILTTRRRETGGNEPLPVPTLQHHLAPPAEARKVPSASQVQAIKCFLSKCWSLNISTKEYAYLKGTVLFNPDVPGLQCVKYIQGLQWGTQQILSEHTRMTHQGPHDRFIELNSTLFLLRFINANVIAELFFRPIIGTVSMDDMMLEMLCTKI
A number is an active result; n = inactive; x = no result shown.

SMILES	DAX1 inh-1	hcDAF-12 act	ssDAF-12 act	hgDAF12 agonist	DAX1 inh-2
Oc1[nH]c2ccccc2c1N=Nc1c(F)c(F)c(C(F)(F)F)c(F)c1F	n	n	n	n	n
CCN1CCN(C(=S)c2ccc(O)cc2)CC1	n	n	n	n	7.5
Cc1cc(Nc2cnc3ccccc3n2)n(-c2ccccc2)n1	n	n	1.9	n	n
O=C(NCCc1ccccc1)OCc1cn(Cc2ccc(F)cc2)nn1	n	n	n	n	x
C=CCn1cccc(C(=O)Nc2ccc(Cl)cc2)c1=O	n	n	n	n	n
Cc1ccccc1CN1CCCCC(NC(=O)c2cccc([N+](=O)[O-])c2)C1=O (centres undefined)	n	n	n	n	x
CCNC(=O)Nc1nc2ccccc2s1	n	n	n	13	n
O=C(NO)c1ccccc1O	n	n	n	n	n
Cc1cc2c(c(=O)o1)[C@@]1(C(=O)N(C)c3ccccc31)C1=C(CC(C)(C)OC1=O)O2	n	n	n	n	x
CN(C)c1ccc(NC(=S)OC2CCC23CCC(c2ccccc2)CC3)cc1 (centres undefined)	n	n	n	n	x
O=C(c1ccco1)N(Cc1ccc(Cl)cc1)Cc1ccco1	n	5.7	n	n	n
CCCCC(=O)Nc1cccc(-c2cn3ccccc3n2)c1	n	n	n	n	n
Clc1ccc2oc(-c3ccccc3)cc(=NCCCN3CCOCC3)c2c1	n	n	n	15.8	n
S=C(c1ccc(-c2ccc(Br)cc2)o1)N1CCCCC1	n	n	n	n	n
COc1cccc(S(=O)(=O)N(C)C[C@H]2Oc3ncc(Br)cc3C(=O)N([C@H](C)CO)C[C@H]2C)c1	n	n	n	n	n
CCOC(=O)[C@]12CCCC=C1N(CCc1ccc(Cl)cc1)C(=O)[C@@H]2CC(=O)NCCC(C)C	n	n	n	n	x
COc1ccc(C2CC(=O)C(c3cccc(Cl)c3)=CN2Cc2ccccc2)cc1 (centres undefined)	n	n	n	n	x
Clc1ccc([C@H]2OC[C@@]3(CNCc4ccc5c(c4)OCO5)CS[C@H](c4ccc(Cl)cc4)N23)cc1	x	n	n	n	x
Nc1c2c(=O)[nH]c(O)cc2nn1-c1ccccc1	n	n	1.2	n	n
O=C1CN(c2ccccc2)C(=S)N1C(=O)c1ccc(Br)cc1	n	n	n	13.7	7.7
COc1ccc(NC(=O)c2ccccc2O)c(OC)c1	n	5.8	n	n	n
O=C(O)c1ccccc1N/N=C/c1c(Sc2nnnn2-c2ccccc2)nc2ccccn2c1=O	n	n	n	n	n
Cc1cccc(Cc2nnc(CCC(=O)N3CCCCC3c3nccs3)o2)c1 (centres undefined)	n	n	n	n	n
O=C(CSc1nncs1)NC(=O)Nc1ccc2c(c1)OCCO2	n	n	n	11.8	n
COc1ccc(CSc2nnc(C)s2)cc1F	n	n	n	10.8	n
SMILES	DAX1 inh-1	hcDAF-12 act	ssDAF-12 act	hgDAF12 agonist	DAX1 inh-2
CCOC(=O)[C@@]12CN(C(=O)OC(C)(C)C)CC=C1N(Cc1ccc(OC)cc1)C(=O)[C@H]2CC(=O)NCCCN1CCCC1=O	n	n	n	n	x
COc1ccc(C)cc1Nc1nc(-c2c[nH]c3ccccc23)cs1	n	5.8	n	n	n
O=C(CCn1nnc2ccccc21)N1CCN(c2ccc(F)cc2)CC1	n	n	n	n	x
CC(=O)NC(CCS(C)(=O)=O)C(=O)N1CCc2ccccc21 (centres undefined)	n	5.6	1.0	n	n
COc1ccccc1C(=O)N1CCCC1(C#N)c1ccccc1 (centres undefined)	n	n	n	n	n
CN1[C@H](Cc2ccccc2)COc2cc(N3CCSCC3)ccc2S1(=O)=O	n	n	n	n	x
O=C1Nc2ccccc2OC1CC(=O)N1CCOCC1 (centres undefined)	n	n	n	n	6.0
CCC(=O)N1C(C(=O)N2CCCC2)CSC1c1ccc(OC)cc1 (centres undefined)	n	n	n	n	4.3
CC(C)c1ccc(NC(=O)COC(=O)CC2CCCC2)cc1	n	n	n	n	n
CN(C)S(=O)(=O)c1cc(NC2CC(=O)N(c3ccc(F)cc3)C2=O)ccc1Cl (centres undefined)	n	n	n	n	10.1
Nn1c(Nc2ccccc2)nc2ccccc21	n	n	n	n	4.4
NC(=O)C1CCN(c2ncc(Br)cn2)CC1	x	n	n	n	x
COc1ccc(CN(CCN2CCOCC2)C(=O)c2cc(Cl)ccc2F)cc1OC	n	n	n	n	x
N/C(Cc1ccc(Cl)cc1Cl)=N\OC(=O)c1ccccc1F	n	6.0	n	n	n
Nc1nc(-c2ccccc2)c(N=Nc2ccc(Cl)cc2)s1	n	n	1.2	n	n
CC(C)n1nnnc1C1c2ccccc2C(=O)N1CCc1ccccc1F (centres undefined)	n	5.7	n	15.1	x
CC(CCc1ccccc1)NC(=O)CN1CCOc2ccccc21 (centres undefined)	n	n	n	n	n
CCOC(=O)c1[nH]c(C)c(C(=O)Nc2ccccc2F)c1C	n	n	n	n	n
COc1ccc(/C=C/C(=O)c2ccc(OC)cc2OC)c(OC)c1	n	n	n	n	n
Cn1nnc2cc(C(=O)NC3CC3)ccc21	n	n	n	n	n
CCc1ccccc1NC(=O)CN1C(=O)c2ccccc2S1(=O)=O	n	n	n	n	4.5
C=CCSc1nnc(NC(=O)c2ccc3c(c2)OCCO3)s1	3.9	n	n	n	n
COC(=O)C1CN(C2CCCC2)CCS(=O)(=O)N1Cc1ccc(C(F)(F)F)cc1 (centres undefined)	n	n	n	n	x
CC(C)NC(=O)COc1cccc2ccccc12	n	n	n	n	n
O=C(CN1CCN(Cc2ccccc2)CC1)N/N=C\c1c2ccccc2cc2ccccc12	n	n	n	n	x
SMILES	DAX1 inh-1	hcDAF-12 act	ssDAF-12 act	hgDAF12 agonist	DAX1 inh-2
COc1ccc2c(c1)CCc1c(C(=O)NCC(C)C)noc1-2	n	n	n	13	5.6
Cc1cccc(N2CCN(CC(O)COc3ccccc3)CC2)c1 (centres undefined)	n	n	n	n	4.8
COc1ccc2c(c1)CNC2CS(=O)(=O)NC1CCCC1 (centres undefined)	n	n	n	n	x
COc1cccc(NC(=O)CN(C)C(=O)c2cc3c(s2)CCCC3)c1	3.7	n	n	n	n
COC(=O)[C@]12C[C@H](CC(=O)N3CCN(C(=O)c4ccco4)CC3)C(=O)N(Cc3ccccc3)C1=C[C@H](C(C)C)O[C@@H]2C1CC1	n	n	n	n	x
Cc1ccc(NC(=O)Cc2n[nH]c(=O)c3ccccc23)cc1S(=O)(=O)N1CCCCCC1	n	n	n	n	n
Cc1ccc(S(=O)(=O)n2ccc(-c3c(-c4ccccc4)noc3C)n2)cc1	n	n	n	n	x

Screening data (PubChem BioAssay)
